Publication PMC4336329 (PLoS ONE, 2015)
Among all 310,000 compounds or so, about 14,000 (4.5%) showed an effect of 50% or more. The effect is printed as a negative number. This is one part of a sample in which strong results are shown more often than they occur.

target: human ether-à-go-go-related gene (hERG) potassium channel (human, UniProt Q12809); experiment: primary screen, population patch clamp on CHO cells stably expressing hERG; higher = less effect of the substance
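Also: peak tail current of the secondary pulse compared with the same well before compound.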

Chain of human ether-à-go-go-related gene (hERG) potassium channel (Q12809 whole entry, looked up): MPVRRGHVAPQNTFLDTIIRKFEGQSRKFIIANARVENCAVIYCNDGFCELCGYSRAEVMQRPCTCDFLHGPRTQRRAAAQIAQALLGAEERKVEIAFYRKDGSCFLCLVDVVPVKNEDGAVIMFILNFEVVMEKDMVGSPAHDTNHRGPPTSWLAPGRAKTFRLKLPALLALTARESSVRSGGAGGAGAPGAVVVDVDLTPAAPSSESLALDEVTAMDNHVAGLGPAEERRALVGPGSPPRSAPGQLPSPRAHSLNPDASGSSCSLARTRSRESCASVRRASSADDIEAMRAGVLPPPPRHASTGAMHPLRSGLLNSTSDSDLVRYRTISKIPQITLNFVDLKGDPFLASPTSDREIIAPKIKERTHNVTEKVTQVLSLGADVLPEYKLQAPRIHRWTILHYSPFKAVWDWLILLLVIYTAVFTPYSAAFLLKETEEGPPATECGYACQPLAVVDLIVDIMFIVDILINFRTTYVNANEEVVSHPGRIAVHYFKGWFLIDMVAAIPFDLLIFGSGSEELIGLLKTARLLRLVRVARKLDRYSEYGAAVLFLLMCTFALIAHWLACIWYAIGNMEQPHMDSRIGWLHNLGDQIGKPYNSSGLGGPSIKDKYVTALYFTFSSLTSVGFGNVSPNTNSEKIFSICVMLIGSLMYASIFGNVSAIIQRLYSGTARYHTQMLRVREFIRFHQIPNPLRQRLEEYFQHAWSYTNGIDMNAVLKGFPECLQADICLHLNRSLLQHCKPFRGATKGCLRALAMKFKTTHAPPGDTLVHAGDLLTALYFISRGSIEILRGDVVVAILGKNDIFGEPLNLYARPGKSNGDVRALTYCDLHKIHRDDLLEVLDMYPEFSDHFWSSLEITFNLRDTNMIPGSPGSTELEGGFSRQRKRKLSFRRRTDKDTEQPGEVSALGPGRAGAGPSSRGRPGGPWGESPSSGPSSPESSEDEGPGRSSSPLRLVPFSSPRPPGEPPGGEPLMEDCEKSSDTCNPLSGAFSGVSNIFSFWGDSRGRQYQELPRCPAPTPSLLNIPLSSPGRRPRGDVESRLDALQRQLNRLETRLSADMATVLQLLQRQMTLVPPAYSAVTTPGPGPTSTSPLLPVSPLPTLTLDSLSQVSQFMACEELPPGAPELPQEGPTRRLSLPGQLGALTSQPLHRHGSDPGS

| SMILES | hERG current change (%, negative = inhibition) at 10uM [%] |
| --- | --- |
| O=C(c1ccccc1)C1CCN(CC(=O)N2CCN(c3ccccc3)CC2)CC1 | -14.9 |
| N#Cc1ccccc1Sc1ccccc1C(=O)NCC(c1ccco1)N1CCCC1 (centres unmarked) | -27.9 |
| Cc1ccc2nc(N3CCN(C)CC3)c(C#N)cc2c1 | -42.3 |
| Cc1cc(C)c2nc(C(F)(F)F)c(C#N)c(N)c2c1 | 17.4 |
| NC(=O)C1CCN(CC(=O)NC(=O)NC2CCCC2)CC1 | 9.34 |
| COC(=O)c1ccc(/C=N/NS(=O)(=O)c2cc(C)ccc2C)cc1 | -0.827 |
| CCCn1c(NC(=O)c2cccc(S(=O)(=O)N3CCCC3)c2)nc2ccccc21 | -28.8 |
| Cc1ccc(CNC(=O)c2ccc(N3CCC4(CC3)CC(c3ccccc3)=NO4)c(NC(=O)c3cccc(C)c3)c2)cc1 | -6.37 |
| CCOC(=O)C(O)(c1ccc(NC(=O)c2ccc(Cl)c(Cl)c2)cc1)C(F)(F)F (centres unmarked) | -4.61 |
| c1ccc(N2CCN(c3ncnc4sc5c(c34)CCC5)CC2)cc1 | 12.4 |
| Cc1ccc(S(=O)(=O)N2CCN(C(=O)COC(=O)c3ccccc3Cl)CC2)c(C)c1 | -12.5 |
| Cc1n[nH]c(=O)c2c(NC(=O)CSc3nc4ccccc4c(=O)n3-c3ccc(OC(F)F)cc3)oc(C)c12 | -59.2 |
| Cc1ccc2cc(CN(Cc3ccco3)S(=O)(=O)c3c(C)ccc4nsnc34)c(=O)[nH]c2c1 | 2.82 |
| O=C(Nc1cccc2ccccc12)C12CC3CC(C1)CC(n1cnc([N+](=O)[O-])n1)(C3)C2 | -44.5 |
| CC[N+]12CCC(CC1)C(=C(c1ccccc1)c1ccccc1)C2.[Br-] | -73.6 |
| COCCN1C(=O)C(=O)/C(=C(/O)c2ccc(S(=O)(=O)N3CCCCC3)cc2)C1c1ccc(OC)c(OC)c1 (centres unmarked) | 8.21 |
| Cn1ccnc1COc1ccc(C=O)cc1 | 10.4 |
| CN1CCN(C(=O)CCCOc2ccc(Cl)cc2Cl)CC1 | -61.6 |
| COC(=O)c1ccc(C(=O)OC)c(NC(=S)N2CCN(C)CC2)c1 | 20.4 |
| CCOc1ccccc1C(=O)NCC(=O)NC(C)c1ccc(-n2ccnc2)cc1 (centres unmarked) | -70.9 |
| CCOc1ccc(CCNC(=O)CCS(=O)(=O)c2ccc(Br)cc2)cc1OCC | 13.8 |
| Cc1nn(C)cc1CNC(=O)C1C2CCC(O2)C1C(=O)O (centres unmarked) | 23.7 |
| CC1(C)COC(/C=C/c2ccc([N+](=O)[O-])cc2)=N1 | -26.1 |

| SMILES | hERG current change (%, negative = inhibition) at 10uM [%] |
| --- | --- |
| O=C(CCCOc1ccc(Br)cc1)NCCc1ccc(OC(F)F)cc1 | -67.7 |
| COc1cc(C(=O)NCCC2=CCCCC2)ccc1OC1CCN(C(C)=O)CC1 | 2.98 |
| O=C(c1ccc2c(c1)N(Cc1ccc(F)cc1)CCS2)N1CCC2(CC1)OCCO2 | -57.1 |
| O=C(c1cccs1)N1CCC(c2nc3ccccc3s2)CC1 | -57.2 |
| COc1ccc(S(=O)(=O)Cc2ccc(C(=O)N3CCc4ccccc4C3)o2)cc1 | -59 |
| O=C(NCC(=O)N(CCN1CCOCC1)C(C(=O)NC1CCCC1)c1cccs1)c1ccco1 (centres unmarked) | -0.929 |
| Cc1c(C(=O)N/N=C/c2ccccn2)nnn1-c1nonc1N | -15.6 |
| Cc1nnc(Nc2ccc(Cl)cc2)n(N)c1=O | 8.16 |
| O=C(CCCOc1ccc(Cl)cc1Cl)NCCCn1ccnc1 | -62.5 |
| Cc1nccn1CC(O)COc1ccccc1 (centres unmarked) | -0.412 |
| [Br-].c1ccc(-c2cn(-c3ccccc3)c3[n+]2CCS3)cc1 | -5.74 |
| CCc1nnc(NC(=O)CSc2nnc(C(C)NC(=O)c3ccccc3F)n2C)s1 (centres unmarked) | 9.22 |
| O=C(N/N=C/c1cccnc1)c1ccccc1 | 17.3 |
| NC(=O)CCN(C1CCCCC1)S(=O)(=O)c1cccc2nsnc12 | 10.5 |
| COc1cc(Cl)cc(CN2CCC(CCC(=O)NC3CC3)CC2)c1OC | -20.8 |
| CC(=O)Nc1ccc(CN2CCN(CCc3ccccc3)C(CCO)C2)cc1 (centres unmarked) | -51.8 |
| CCOC(=O)C1(Cc2cccc(Cl)c2)CCCN(C(=O)c2cnn(CC)c2)C1 (centres unmarked) | -6.39 |
| CC1(OC(=O)CCc2ccccc2)C(=O)C=C2C=C(c3ccc(C#N)cc3)N(CCc3ccccn3)C=C2C1=O (centres unmarked) | -51.8 |
| O=C(/C(=C/O)N=Nc1ccccc1)c1ccncc1 | -12.1 |
| COc1ccc(N=C2SCC(c3ccc([N+](=O)[O-])cc3)=NN2CCO)cc1 | -53.1 |
| COCC(=O)N1CCCC(C(=O)c2ccc(Oc3ccccc3)cc2)C1 (centres unmarked) | -34.1 |
| CC(C)(C)c1csc(NC(=O)c2cccs2)n1 | -16.3 |
| OC(COC(c1ccc(Cl)cc1)c1ccc(Cl)cc1)CN1CCCC1 (centres unmarked) | -77.4 |

| SMILES | hERG current change (%, negative = inhibition) at 10uM [%] |
| --- | --- |
| CS(=O)(=O)c1ccc2nnn(OCC(=O)Nc3ccc(Br)cc3Br)c2c1 | 7.34 |
| Cc1ccc(S(=O)(=O)N(C)c2nc3ccccc3n3c(C(C)C)nnc23)cc1 | -28.1 |
| Clc1ccc(OCCN2CCOCC2)cc1 | 17 |
| COc1ccc(NC(=O)CC2C(=O)N(c3cccc(OC)c3)C(=O)N2C2CCCCC2)cc1 (centres unmarked) | 13.4 |
| O=S(=O)(c1ccc2ccccc2c1)N1CCN=C1SCc1cccnc1 | -43.9 |
| Cc1cccc(C(=O)NCc2nnc3c4ccccc4c(-c4ccccc4)nn23)c1 | -4.14 |
| CCC(=O)c1ccccc1OCCCCn1cncn1.O=C(O)C(=O)O | 4.82 |
| CN(C)CCCN(C(=O)COc1ccccc1)c1nc2ccc(F)cc2s1.Cl | -68 |
| CCOC(=O)C1(Cc2ccc(Cl)cc2)CCN(C(C)Cc2ccc(O)c(OC)c2)CC1 (centres unmarked) | -70.8 |
| Cc1ccc(N(Cc2ccc(C(=O)NCCSc3ccccn3)cc2)S(C)(=O)=O)cc1C | -4.82 |
| COc1cc(OC)cc(C(=O)NC(C)c2cnn(-c3ccccc3C)c2C)c1 (centres unmarked) | -1.48 |
| CN(C)S(=O)(=O)c1cccc(NC(=O)COC(=O)c2cn(-c3ccccc3)nc2-c2ccccc2)c1 | 12.3 |
| Cc1ccc(N2C(=O)CC(Nc3cccc4ccccc34)C2=O)cc1 (centres unmarked) | 27.6 |
| CC1C(=O)N2CCCc3cc(S(=O)(=O)N4CCC(C(N)=O)CC4)cc1c32 (centres unmarked) | 7.24 |
| COC1CCCN(Cc2c(C(=O)N3CCc4ccccc4C3)nc3ccc(Cl)cn23)C1 (centres unmarked) | -35.9 |
| CCOC(=O)C1=C(OCc2ccc(Cl)cc2)C2C=C(C)C=CC2N=C1 (centres unmarked) | -69.1 |
| CCCOc1ccc(C2C(C(=O)c3cc4ccccc4o3)=C(O)C(=O)N2c2cc(C)on2)cc1OC (centres unmarked) | 25.3 |
| CCOC(=O)C1(CCC(C)C)CC(CSc2nc3ccccc3[nH]2)OC1=O (centres unmarked) | -25.2 |
| c1cnc(N2CCN(c3nc4ccccc4n4cnnc34)CC2)nc1 | -27.6 |
| COCc1cc(CN2CCN(CCc3ccccc3)C(CCO)C2)ccc1OC (centres unmarked) | -56.9 |
| Cc1oc(-c2ccccc2F)nc1CS(=O)(=O)CC(=O)NCc1ccccc1Cl | -17.9 |
| O=C(Cn1c2c(c(=O)n3ncnc13)CCC2)N/N=C/c1cccs1 | 0.665 |
| O=C(NCc1ccccc1CN1CCCCC1)c1ccc(Cl)cc1N1CCCC1=O | -30.4 |

| SMILES | hERG current change (%, negative = inhibition) at 10uM [%] |
| --- | --- |
| Cc1ccc(C)c(COC(=O)c2cc([N+](=O)[O-])ccc2N2CCOCC2)c1 | 5.73 |
| CSc1ccccc1OCc1cc(C(=O)NCc2csc(C(C)C)n2)no1 | -9.57 |
| COc1ccc(NC(=O)c2cc3ccc(O)cc3o/c2=N\O)cc1 | 2.99 |
| CCCNC(=O)c1onc(CSc2nc3ccccc3[nH]2)c1C(=O)NCCC | -35.7 |
| CCN1CCN(C(c2cccs2)C(C)NC(=O)C(C)C)CC1 (centres unmarked) | 9.03 |
| O=C(Nc1ccc2c(c1)OCO2)N1CCCc2ccccc21 | 11.7 |
| Cc1cc(NC(=O)c2ccc3nc(-c4ccccc4)c(-c4ccccc4)nc3c2)no1 | 6.59 |
| COc1ccc2cc(-c3[nH]ncc3CN3C[C@@H]4CCC[C@H]3C4)ccc2c1 | -58.7 |
| C=CCN(c1ccccc1)S(=O)(=O)c1cccc(C(=O)NCC(c2cccs2)N2CCOCC2)c1 (centres unmarked) | -18.7 |
| COC(=O)c1ccc(C(=O)OC)c(NC(=O)C(C)(C)C)c1 | 20.7 |
| COc1cccc(CN2C(=O)CCC2(C)C(=O)NC2CCCCCC2)c1 (centres unmarked) | -11.7 |
| O=C(c1ccco1)N1CCN(C(=O)C2CC(c3ccc(F)cc3)=NO2)CC1 (centres unmarked) | -72.5 |
| COC(=O)c1cccc(NC(=O)c2cnn(C)c2)c1 | 15.9 |
| Cc1c(Nc2nc3ccccc3nc2NS(=O)(=O)c2cccc(Cl)c2)c(=O)n(-c2ccccc2)n1C | -2.18 |
| CN1CCN(CCn2c(=S)[nH]c3ccccc3c2=O)CC1 | 6.07 |
| CCCn1c2ccccc2c2cnn(CC(=O)NC3CCC(C)CC3)c(=O)c21 (centres unmarked) | 9.11 |
| O=S(=O)(c1ccc(Nc2ccc(-c3ccc4c(c3)OCCO4)nn2)cc1)N1CCCC1 | 5.27 |
| COc1ccc(C2/C=C\CN(C(=O)C3CCCCC3)CC(=O)N2Cc2ccc(F)cc2)cc1 (centres unmarked) | -10.1 |
| COc1cc2c(cc1OC)CN(c1nc(CN3CCOCC3)nc3sc4c(c13)CCCC4)CC2 | -73.6 |
| CCOC(=O)C1(CC2CC2)CCN(Cc2cnc(-c3ccccc3C)nc2)CC1 | -10.4 |
